Source: PubChem BioAssay (EPA / NIEHS)
Activity calls are given as the source filed them. Rule for the calls: active = hit-call score of the fitted dose curve at least 0.9, where 1 is the maximum; inactive = score below 0.9.

Key:
Conditions in all cases: mRNA level, 48 h; actives raise or lower the signal
CYP4A11 (gene 1579) = assay: LTEA_HepaRG_CYP4A11: Life Technologies and Expression Analysis (LTEA) Assay for CYP4A11 using HepaRG (AID 2283486)
In short: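 Readout is CYP4A11 mRNA induction or suppression (qRT-PCR, ACTB/GAPDH/POLR2A normalization) in human HepaRG cells after 48 h chemical treatment, concentrations to 100 uM in 0.5% DMSO, fitted bidirectionally against vehicle.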

[1] = read-out: Cytochrome P450 3A4 (Homo sapiens) (UniProt P08684); assay: LTEA_HepaRG_CYP3A4: Life Technologies and Expression Analysis (LTEA) Assay for CYP3A4 using HepaRG (AID 2283487)
In short: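 HepaRG, 48 h exposure, 8-pt CRC from 100 uM (half-log), 0.5% DMSO, duplicates; serum-free induction medium. Readout: CYP3A4 mRNA, qRT-PCR, ACTB/GAPDH/POLR2A normalization. Bidirectional fit vs DMSO.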

[2] = read-out: DNA damage-inducible transcript 3 (DDIT3), DDIT3 (gene 1649); assay: LTEA_HepaRG_DDIT3: Life Technologies and Expression Analysis (LTEA) Assay for DNA damage-inducible transcript 3 (DDIT3) using HepaRG (AID 2283488)
In short: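 qRT-PCR readout (Fluidigm TaqMan), housekeeping-normalized to ACTB, GAPDH, POLR2A. HepaRG cells, 48 h exposure, 8-point half-log series from 100 uM in 0.5% DMSO, duplicates. Gain or loss of signal fitted against DMSO baseline.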

[3] = read-out: Pro-epidermal growth factor (Homo sapiens) (UniProt P01133); assay: LTEA_HepaRG_EGF: Life Technologies and Expression Analysis (LTEA) Assay for Epidermal growth factor (EGF) using HepaRG (AID 2283489)
In short: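 EGF expression changes in human HepaRG cells are scored by bidirectional fitting relative to 0.5% DMSO controls. Chemicals are tested at eight half-log concentrations up to 100 uM for 48 h in serum-free induction medium.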

[4] = read-out: Early growth response protein 1 (EGR1) transcription factor, EGR1 (gene 1958); assay: LTEA_HepaRG_EGR1: Life Technologies and Expression Analysis (LTEA) Assay for Early growth response protein 1 (EGR1) transcription factor using HepaRG (AID 2283490)
In short: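 EGR1 expression change in human HepaRG after 48 h chemical exposure, assessed by housekeeping-normalized qRT-PCR; concentration-response up to 100 uM, fitted in both directions against DMSO controls.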

[5] = read-out: Ezrin (EZR), EZR (gene 7430); assay: LTEA_HepaRG_EZR: Life Technologies and Expression Analysis (LTEA) Assay for Ezrin (EZR) using HepaRG (AID 2283491)
In short: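 Read-out is EZR transcript level by qRT-PCR, normalized to three housekeeping genes and fitted bidirectionally against the DMSO control. Human HepaRG cells received test chemicals for 48 h at eight half-log concentrations up to 100 uM in 0.5% DMSO.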

[6] = read-out: Cytochrome P450 3A7 (Homo sapiens) (UniProt P24462); assay: LTEA_HepaRG_CYP3A7: Life Technologies and Expression Analysis (LTEA) Assay for CYP3A7 using HepaRG (AID 2283492)
In short: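 Cells were thawed, plated, cultured 48 h, then treated for a further 48 h with chemicals (eight-point half-log series from 100 uM, 0.5% DMSO). RNA was isolated and CYP3A7 expression quantified by qRT-PCR normalised to ACTB, GAPDH and POLR2A.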

CYP3A5 (gene 1577) = assay: LTEA_HepaRG_CYP3A5: Life Technologies and Expression Analysis (LTEA) Assay for CYP3A5 using HepaRG (AID 2283493)
In short: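 qRT-PCR read-out: CYP3A5 transcript in HepaRG lysates, housekeeping-normalized (ACTB/GAPDH/POLR2A), fitted bidirectionally against 0.5% DMSO baseline. Exposure 48 h, eight half-log concentrations up to 100 uM, duplicates.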

[7] = read-out: Fatty Acid-Binding Protein 1 (FABP1), FABP1 (gene 2168); assay: LTEA_HepaRG_FABP1: Life Technologies and Expression Analysis (LTEA) Assay for Fatty Acid-Binding Protein 1 (FABP1) using HepaRG (AID 2283494)
In short: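 Values reflect bidirectional concentration-response fitting of FABP1 mRNA change against 0.5% DMSO controls. Human HepaRG cultures received eight half-log doses (top 100 uM) for 48 h; expression quantified by TaqMan qRT-PCR with housekeeping-gene normalization.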

[8] = read-out: Cytochrome P450 4A22 (Homo sapiens) (UniProt Q5TCH4); assay: LTEA_HepaRG_CYP4A22: Life Technologies and Expression Analysis (LTEA) Assay for Cytochrome P450 4A22 (CYP4A22) using HepaRG (AID 2283495)
In short: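 Cryopreserved HepaRG cells, plated and cultured 48 h, then switched to serum-free induction medium and treated 48 h (duplicates, up to 100 uM, half-log steps, 0.5% DMSO). Expression change of CYP4A22 was fitted bidirectionally against vehicle.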

Chain of Cytochrome P450 3A7 (Homo sapiens) (P24462 whole entry, looked up): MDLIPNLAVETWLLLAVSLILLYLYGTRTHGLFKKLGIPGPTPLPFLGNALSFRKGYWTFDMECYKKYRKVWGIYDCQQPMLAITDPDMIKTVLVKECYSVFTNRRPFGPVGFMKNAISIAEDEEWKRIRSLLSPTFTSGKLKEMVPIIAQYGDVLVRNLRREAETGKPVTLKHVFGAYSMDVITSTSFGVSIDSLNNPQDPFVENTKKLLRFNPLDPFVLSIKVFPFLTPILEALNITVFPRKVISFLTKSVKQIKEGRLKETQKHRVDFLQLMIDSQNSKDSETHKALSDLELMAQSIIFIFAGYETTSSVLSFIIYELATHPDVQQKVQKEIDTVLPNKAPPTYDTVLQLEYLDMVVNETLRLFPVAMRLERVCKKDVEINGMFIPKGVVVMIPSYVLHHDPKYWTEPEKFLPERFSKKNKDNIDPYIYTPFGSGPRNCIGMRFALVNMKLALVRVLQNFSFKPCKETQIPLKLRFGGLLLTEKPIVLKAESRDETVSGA
Chain of Cytochrome P450 3A4 (Homo sapiens) (P08684 whole entry, looked up): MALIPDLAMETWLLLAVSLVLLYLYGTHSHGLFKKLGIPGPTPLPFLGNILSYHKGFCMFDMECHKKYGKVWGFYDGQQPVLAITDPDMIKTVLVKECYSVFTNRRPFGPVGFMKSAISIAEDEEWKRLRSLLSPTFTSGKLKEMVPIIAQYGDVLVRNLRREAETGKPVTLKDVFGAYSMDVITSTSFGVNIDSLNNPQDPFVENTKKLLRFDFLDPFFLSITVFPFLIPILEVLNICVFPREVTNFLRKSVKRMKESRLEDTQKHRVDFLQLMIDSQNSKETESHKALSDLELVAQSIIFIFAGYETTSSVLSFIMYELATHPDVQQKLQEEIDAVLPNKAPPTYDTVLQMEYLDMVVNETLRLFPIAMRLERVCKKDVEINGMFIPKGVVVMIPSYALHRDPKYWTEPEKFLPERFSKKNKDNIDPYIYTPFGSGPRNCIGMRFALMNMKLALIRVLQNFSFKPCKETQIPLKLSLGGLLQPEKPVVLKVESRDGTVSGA

SMILES	outcome (CYP4A11 (gene 1579))	outcome [1]	outcome [2]	outcome [3]	outcome [4]	outcome [5]	outcome [6]	outcome (CYP3A5 (gene 1577))	outcome [7]	outcome [8]	AC50 [1]	AC50 [2]	AC50 (CYP3A5 (gene 1577))	AC50 [7]	AC50 (CYP4A11 (gene 1579))	AC50 [4]	AC50 [5]	AC50 [8]	AC50 [6]
C=CCc1ccc(OC)c(OC)c1	inactive	inactive	inactive	inactive	inactive	inactive	inactive	inactive	inactive	inactive	–	–	–	–	–	–	–	–	–
CC1(C)C(=O)NC(=O)N1CO	inactive	inactive	inactive	inactive	inactive	inactive	inactive	inactive	inactive	inactive	–	–	–	–	–	–	–	–	–
CC(=O)O[C@]1(C(C)=O)CC[C@H]2[C@@H]3C=C(Cl)C4=CC(=O)[C@@H]5C[C@@H]5[C@]4(C)[C@H]3CC[C@@]21C	inactive	–	–	inactive	inactive	inactive	inactive	–	–	inactive	36.5 µM (active)	18.5 µM (active)	50 µM (active)	21.7 µM (active)	–	–	–	–	–
CC(=O)O	inactive	inactive	inactive	inactive	inactive	inactive	inactive	inactive	inactive	inactive	–	–	–	–	–	–	–	–	–
C=CCCCCCCCCCCCC	inactive	inactive	inactive	inactive	inactive	inactive	inactive	inactive	inactive	inactive	–	–	–	–	–	–	–	–	–
O=C1O[C@H]([C@H](O)CO)C(O)=C1O	inactive	inactive	inactive	inactive	inactive	inactive	inactive	inactive	inactive	inactive	–	–	–	–	–	–	–	–	–
COC(=O)CCCC(=O)OC	inactive	inactive	inactive	inactive	inactive	inactive	inactive	inactive	inactive	inactive	–	–	–	–	–	–	–	–	–
NCCOCCOCCN	inactive	inactive	inactive	inactive	inactive	inactive	inactive	inactive	inactive	inactive	–	–	–	–	–	–	–	–	–
CCN(CC)CCOc1ccc(C(=C(Cl)c2ccccc2)c2ccccc2)cc1	–	inactive	–	inactive	–	–	inactive	inactive	inactive	–	–	42 µM (active)	–	–	19.3 µM (active)	81.3 µM (active)	67.8 µM (active)	13.3 µM (active)	–
CCCCCCC(CCCCCCCCCCC(=O)OCC(COC(C)=O)OC(C)=O)OC(C)=O (stereo not given)	inactive	inactive	inactive	inactive	inactive	inactive	inactive	inactive	inactive	inactive	–	–	–	–	–	–	–	–	–
O=C(NS(=O)(=O)/C=C/c1cccs1)c1ccc(F)cc1Br	–	–	inactive	–	inactive	inactive	–	inactive	–	inactive	5.73 µM (active)	–	–	26.6 µM (active)	14.1 µM (active)	–	–	–	5.96 µM (active)
CC(N)=O	inactive	inactive	inactive	–	inactive	inactive	inactive	inactive	inactive	inactive	–	–	–	–	–	–	–	–	–
CC(=O)OCC(COC(C)=O)OC(C)=O	inactive	inactive	inactive	inactive	inactive	inactive	inactive	inactive	inactive	inactive	–	–	–	–	–	–	–	–	–
O=NO	inactive	inactive	inactive	–	inactive	inactive	inactive	inactive	inactive	inactive	–	–	–	–	–	–	–	–	–
CC(=O)OC1CC(C)OC(C)O1 (stereo not given)	inactive	inactive	inactive	inactive	inactive	inactive	inactive	inactive	inactive	inactive	–	–	–	–	–	–	–	–	–
Cc1occc(=O)c1O	inactive	inactive	inactive	inactive	inactive	inactive	inactive	inactive	inactive	inactive	–	–	–	–	–	–	–	–	–
CCCCCCC(C=O)=Cc1ccccc1	inactive	inactive	inactive	inactive	inactive	inactive	inactive	inactive	inactive	inactive	–	–	–	–	–	–	–	–	–
CCCCCCCCCCCCCCCCO	–	inactive	inactive	inactive	inactive	–	inactive	inactive	inactive	inactive	–	–	–	–	16.8 µM (active)	–	0.102 µM (active)	–	–
Cc1cn([C@H]2C=C[C@@H](CO)O2)c(=O)[nH]c1=O	inactive	inactive	inactive	–	inactive	inactive	inactive	inactive	inactive	inactive	–	–	–	–	–	–	–	–	–
CCCCCCCCCC[N+](C)(C)[O-]	inactive	inactive	inactive	–	inactive	inactive	inactive	inactive	inactive	inactive	–	–	–	–	–	–	–	–	–
O=C(O)CN(CC(=O)O)CC(=O)O	inactive	inactive	inactive	inactive	inactive	inactive	inactive	inactive	inactive	inactive	–	–	–	–	–	–	–	–	–
